The record followed here is PubChem BioAssay (EPA / NIEHS).

Results filed as inconclusive are left out. Calls of active or inactive are those of the source. Rule for the calls, unless noted: active = hit-call score of the fitted dose curve at least 0.9, where 1 is the maximum; inactive = score below 0.9.

By AC50 is commonly meant the midpoint of the concentration-response curve, whichever way the signal moves.

Experiment [1] is described as follows: CCTE_Harrill_HTTr_Apoptosis_MCF7: CCTE's 6-hour Apoptosis Assessment for the High-Throughput Transcriptomics (HTTr) Platform, in MCF-7 cells cultured in DMEM + 10% fetal bovine serum, Harrill Lab (AID 2284011). The method, boiled down: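 MCF-7 cells in DMEM + 10% FBS exposed 6 h to chemicals over an eight-point dilution series. Caspase-3/7 activation imaged by high-content CellEvent Green staining; fitted bidirectionally versus DMSO.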

A short description of experiment [2]: CCTE_Harrill_HTTr_CellCount_MCF7: CCTE's Cell Proliferation Assessment for the High-Throughput Transcriptomics (HTTr) Platform, Harrill Lab (AID 2284012; active = hit-call score of the fitted dose curve at least 0.9, where 1 is the maximum;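 note: cells exposed to compound for six hours; intended direction is loss of nuclei count meaning fewer cells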). Summed up:
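MCF-7 cells were exposed for 6 h to an eight-point dilution series; Hoechst-labeled nuclei were counted by high content imaging. Curves were fitted bidirectionally against DMSO as negative control and baseline, with signal loss indicating reduced cell count.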

The nature of experiment [3]: CCTE_Shafer_MEA_acute_burst_number: CCTE's Neural Acute Assay for Single-Electrode Bursts, Shafer Lab (AID 2284013). The method, boiled down:
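Spontaneous network activity of primary rat cortical neurons was recorded extracellularly on microelectrode arrays at 37 C, with 40-min periods before and during exposure to 0.03-40 uM compound on DIV 13 or 15.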

A short description of experiment [4]: CCTE_Shafer_MEA_acute_burst_duration_mean: CCTE's Neural Acute Assay for Mean Burst Duration, Shafer Lab (AID 2284014).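 Note: hits are decreases in mean burst duration relative to DMSO controls.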 The method, boiled down:
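Read-out is the per-well percent change in mean burst duration (first to last spike within a single-electrode burst) between 40-min recordings before and after compound. Cultures were primary rat cortical neurons on MEAs, dosed at 0.03-40 uM on DIV 13 or 15.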

Experiment [5] in a line: CCTE_Shafer_MEA_acute_per_burst_spike_number_mean: CCTE's Neural Acute Assay for Average Number of Spikes Per Burst, Shafer Lab (AID 2284015).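 Note: hits are decreases in mean spikes per burst versus baseline.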 Summed up: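 Read-out: percent change in mean spikes per burst, each well's post-exposure 40-min recording versus its own 40-min baseline. Rat cortical cultures, DIV 13 or 15, compounds 0.03-40 uM; DMSO is negative control, loss-of-signal fitting.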

A short description of experiment [6]: CCTE_Shafer_MEA_acute_interburst_interval_mean: CCTE's Neural Acute Assay for Mean Interburst Interval, Shafer Lab (AID 2284016).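 Note: percent change of mean interburst interval versus each well's own pre-dose baseline; curves fitted for decrease in interburst interval relative to DMSO.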 Summed up: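 Rat cortical cultures, DIV 13/15; 20 min equilibration, 40 min baseline, compound 0.03-40 uM, 40 min re-recording, 37 C. Spikes detected at 8x rms noise (300-5000 Hz band-pass). Endpoint: % change in interburst interval, fitted in loss direction vs DMSO.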

A short description of experiment [7]: CCTE_Shafer_MEA_acute_burst_percentage_std: CCTE's Neural Acute Assay for Standard Deviation of Burst Percentage, Shafer Lab (AID 2284018).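 Note: fitted in the negative direction so actives lower burst percentage SD.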 The method, boiled down: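 Value is percent change from baseline in the across-electrode SD of spikes-in-bursts percentage, wells with >/= 10 active electrodes. Acute 40-min exposure to 0.03-40 uM on DIV 13 or 15 rat cortical cultures, recorded at 37 C after 40-min baseline.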

Experiment [8] is described as follows: CCTE_Shafer_MEA_acute_per_network_burst_spike_number_mean: CCTE's Neural Acute Assay for Average Number of Spikes in a Network Burst, Shafer Lab (AID 2284019). Summed up:
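Read-out is mean spike count per network burst, taken as percent change between a 40-min pre-exposure and a 40-min post-exposure recording per well. Rat primary cortical neurons on MEAs at 37 C, DIV 13 or 15; compounds at 0.03-40 uM.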

Experiment [9] in a line: CCTE_Shafer_MEA_acute_per_network_burst_electrodes_number_mean: CCTE's Neural Acute Assay for Mean Number of Electrodes in a Network Burst, Shafer Lab (AID 2284021).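 Note: curves fitted for decreases only so hits reduce electrodes per burst.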 The method, boiled down:
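Rat primary cortical neurons on 48-well MEAs, DIV 13 or 15, were treated at 0.03-40 uM. Spikes were detected at 8x rms noise and recorded at 37 C. The mean electrodes per network burst in a 40 min exposure recording was expressed as percent change from a 40 min baseline.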

Experiment [10] is described as follows: CCTE_Shafer_MEA_acute_cross_correlation_HWHM: CCTE's Neural Acute Assay for Cross Correlation at Half Width at Half Maximum, Shafer Lab (AID 2284026).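 Note: percent change per well from pre-dose baseline in spike cross-correlogram half width; hits are a decrease in cross-correlogram half width relative to DMSO.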 The method, boiled down:
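Rat primary cortical neurons on 48-well MEA plates; 40-min baseline and 40-min post-exposure recordings at 37 C on DIV 13 or 15, compounds 0.03-40 uM. Spikes detected at 8x rms noise; percent change in cross-correlogram HWHM per well vs baseline.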

A short description of experiment [11]: CCTE_Shafer_MEA_acute_synchrony_index: CCTE's Neural Acute Assay for Synchrony, Shafer Lab (AID 2284027).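 Note: network synchrony index of spontaneous spiking in primary rat cortical neurons on MEAs; fitted for loss of signal so actives lower synchrony relative to DMSO.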 The method, boiled down:
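Primary rat cortical neurons on 16-electrode MEA wells were recorded 40 min at baseline (DIV 13 or 15) and 40 min after compound (0.03-40 uM) at 37 C. Synchrony index (0-1) expressed as percent change from baseline, versus DMSO.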

Experiment [12] is described as follows: CCTE_Shafer_MEA_dev_per_burst_spike_percent: CCTE's Neural Network Formation Assay for Percent of Spikes in a Burst, Shafer Lab (AID 2284032). The method, boiled down: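 Rat primary cortical neurons on 16-electrode MEA wells, dosed from plating day 0 for 12 days with renewal on DIV 5 and 9; spikes-in-bursts percentage averaged over bursting electrodes, collapsed as AUC across days 5, 7, 9, 12; loss direction versus DMSO.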

Experiment [13] is described as follows: CCTE_Shafer_MEA_dev_burst_rate: CCTE's Neural Network Formation Assay for Burst Rate, Shafer Lab (AID 2284042). The method, boiled down:
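Cells plated, treated day 0; recorded DIV 5, 7, 9, 12; fed and re-treated DIV 5, 9. Endpoint: bursts per recording time, active-electrode well mean, trapezoidal AUC, fitted in decreasing direction against DMSO baseline.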

With `Clc1cccc(Cl)c1Cl`, the result in experiment [1], in experiment [2], in experiment [3], in experiment [4], in experiment [5] and in experiment [6] was inactive. The outcome in experiment [7], in [8], in experiment [9], in experiment [10] and in [11] was inactive.
Turning to `Brc1ccc(Br)cc1`, the outcome in [1] and in [2] was inactive.
On to `C[CH2][Hg][S]c1ccccc1C(=O)O`, for which the result in experiment [1] was inactive. For the same compound, in experiment [2], the half-maximal activity concentration (AC50) was 50 µM (active).
Regarding `O=[N+]([O-])c1ccccc1O`, the outcome in [1] and in experiment [2] was inactive.
Regarding `Cc1cc(Cl)ccc1N`, the outcome in experiment [1] and in [2] was inactive.
With `O=c1[nH]c2ccccc2n1C1CCN(CCCC(c2ccc(F)cc2)c2ccc(F)cc2)CC1`, the results for the concentration at half-maximal activity (AC50) in experiment [1] and in experiment [2] were 60.9 µM (active) and 94.7 µM (active), respectively.
For the compound `O=[N+]([O-])c1ccc(Cl)c([N+](=O)[O-])c1`, the result in experiment [1] and in experiment [2] was inactive.
Consider `O=C(NC(=O)c1c(F)cccc1F)Nc1ccc(Cl)cc1`, for which the result in experiment [1] and in [2] was inactive.
On to `CS(=O)(=O)c1ccc(C(=O)C2C(=O)CCCC2=O)c(Cl)c1COCC(F)(F)F`, for which the outcome in experiment [1], in experiment [2], in experiment [3], in [4], in experiment [5] and in experiment [6] was inactive. Besides, the compound was classed as inactive in experiment [7], in experiment [8], in experiment [9], in experiment [10], in experiment [11] and in experiment [12]. Further, in [13], the call was inactive.
Turning to `OCCN(CCO)CCO`, the result in experiment [1] and in experiment [2] was inactive.
Turning to `CC(C)N(C(=O)CCl)c1ccccc1`, the outcome in experiment [1] and in experiment [2] was inactive.
Consider `CC(C)(C)c1ccccc1O`, for which the outcome in experiment [1], in [2], in [3], in experiment [4], in experiment [5] and in experiment [6] was inactive. The outcome in experiment [8] and in experiment [9] was inactive. Moreover, the AC50 was 31.8 µM (active) in experiment [7], 20 µM (active) in experiment [10] and 20 µM (active) in experiment [11].
On to `CCOc1cc(C=O)ccc1O`, for which the result in [1] and in [2] was inactive.
With `N#CCCC(Br)(C#N)CBr` (stereo unspecified), the outcome in [1] and in experiment [2] was inactive.
For `O=C(O)COc1cc(Cl)c(Cl)cc1Cl`, the outcome in [1] and in experiment [2] was inactive.
For the compound `O=C1C[C@@H]2OCC=C3CN4CC[C@]56c7ccccc7N1[C@H]5[C@H]2[C@H]3C[C@H]46`, the result in experiment [1] and in experiment [2] was inactive.
Regarding `OC[C@@H](O)[C@H]1O[C@@H]2O[C@H](C(Cl)(Cl)Cl)O[C@@H]2[C@H]1O`, the outcome in experiment [1] and in experiment [2] was inactive.
For the compound `CCOC(=O)OC1=C(c2cc(C)ccc2C)C(=O)NC12CCC(OC)CC2` (stereo unspecified), the result in experiment [1] and in experiment [2] was inactive.
On to `Brc1c(Br)c(Br)c(Oc2c(Br)c(Br)c(Br)c(Br)c2Br)c(Br)c1Br`, for which the result in experiment [1] and in [2] was inactive.
Consider `Clc1cnc(Oc2ccc(Oc3ncc(Cl)cc3Cl)cc2)c(Cl)c1`, for which the result in experiment [1] and in experiment [2] was inactive.
As to `O=CCCl`, the result in experiment [1] and in [2] was inactive.
